HSF-1 act: increases HSF-1 driven luciferase reporter signal; NIH3T3-HGL HSF-1 luciferase reporter, MG132, 8 h; 100% = twice DMSO control signal; activation, % at 9 µM; 300,000 compounds, 1.7% hits; AID 504408;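 active = mean replicate activation of at least 50% with a set share of replicates each reaching 50%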
FXN GAA850 act: activators of GAA850 frataxin (FXN) promoter. HEK293 lucGAA850 FXN promoter luciferase reporter, 24 h; percent of 10 µM SAHA response. activation, % at 6 µM. 360,000 compounds, 0.56% hits. AID 540364;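 active = activation above the average of all compounds screened plus 3 SD, cutoff fixed separately per campaign, cut at about 7.5% in these data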
AHR act: activators of human aryl hydrocarbon receptor; P35869; AHR-responsive luciferase reporter cells, luminescence; activation, % at 5 µM; 320,000 compounds, 2.5% hits; AID 2796; in the data active = activation above about 47%
Target sequence (P35869 whole entry, looked up): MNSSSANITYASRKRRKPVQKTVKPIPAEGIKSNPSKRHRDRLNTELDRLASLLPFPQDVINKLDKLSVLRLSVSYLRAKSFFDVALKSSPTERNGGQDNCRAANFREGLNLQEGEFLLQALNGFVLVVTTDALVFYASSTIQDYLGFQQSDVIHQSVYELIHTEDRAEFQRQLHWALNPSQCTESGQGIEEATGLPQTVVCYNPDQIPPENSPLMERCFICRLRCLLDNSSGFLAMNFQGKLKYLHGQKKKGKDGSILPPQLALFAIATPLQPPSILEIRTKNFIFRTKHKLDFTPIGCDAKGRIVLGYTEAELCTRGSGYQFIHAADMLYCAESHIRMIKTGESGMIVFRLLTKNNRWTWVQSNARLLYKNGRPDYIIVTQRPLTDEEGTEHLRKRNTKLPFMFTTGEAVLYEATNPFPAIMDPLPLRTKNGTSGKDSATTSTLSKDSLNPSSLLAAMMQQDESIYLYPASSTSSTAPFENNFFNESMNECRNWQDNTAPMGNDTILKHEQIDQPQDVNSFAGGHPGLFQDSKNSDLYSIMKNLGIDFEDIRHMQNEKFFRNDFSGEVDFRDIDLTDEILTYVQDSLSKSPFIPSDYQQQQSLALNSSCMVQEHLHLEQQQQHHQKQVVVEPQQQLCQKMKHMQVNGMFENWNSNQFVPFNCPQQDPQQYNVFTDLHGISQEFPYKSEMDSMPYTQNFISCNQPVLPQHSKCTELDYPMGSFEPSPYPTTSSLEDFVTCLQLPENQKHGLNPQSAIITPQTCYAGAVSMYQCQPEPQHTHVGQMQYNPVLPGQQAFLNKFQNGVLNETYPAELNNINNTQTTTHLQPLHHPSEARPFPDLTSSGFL
HSF1 inh: HSF1 inhibition; NIH3T3-HGL HSE-luciferase, MG132-induced, luminescence 8 h; stronger effect = lower value; activity change, negative = inhibition, % at 7.5 µM (by protocol); 300,000 compounds, 0.77% hits; AID 2098;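 active = more than half of replicate wells show activity change below -50%, luminescence cut by over half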;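 also: luciferase reports HSF-1 transcriptional activity via heat shock element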
Each line names hits and unclear results; the compound was inactive in the other large screens. A selection: hits, their analogues and other compounds. The true share with any hit is near 4.6%.

O=C(COC(=O)c1ccncc1)Nc1cccc2ccccc12	none (no result: HSF-1 act, HSF1 inh)
CN(C[C@H](Cc1ccccc1)N(C[C@H](Cc1ccccc1)N(CCC(C)(C)C)N=O)N=O)N=O	none
COc1ccccc1CNC(=O)c1cnc2sccn2c1=O	AHR act 53
COc1ccc(NC(=O)c2[nH]c(C)c(C(C)=O)c2C)cc1	AHR act 61
COCCN(Cc1cc2cc(C)c(C)cc2nc1Cl)C(=O)N1CCOCC1	none
Cc1ccc(NC(=O)COc2coc(CN3CCN(Cc4ccccc4)CC3)cc2=O)cc1	none
O=C(NC1CCCC1)c1cc2cc(Br)ccc2o1	HSF-1 act 60
COc1ccc2c(c1)-c1c(sn(-c3ccccc3)c1=S)C(C)(C)N2	HSF-1 act 55
COc1nc(Nc2cccc(C(F)(F)F)c2)nc(OC)n1	HSF-1 act 59
c1ccc2c(c1)oc1c(N3CCOCC3)ncnc12	AHR act 72.6
CCCc1ccc2oc(C(=O)NCCc3cnn(C)c3)c(C)c2c1	AHR act 49
O=C(NC1CCN(S(=O)(=O)c2ccccc2)CC1)C1CCCCC1	none
O=S(=O)(Nc1ccc(NS(=O)(=O)c2ccccc2)cc1)c1ccccc1	none (no result: HSF-1 act, AHR act, HSF1 inh)
CN(C)S(=O)(=O)NC(c1ccccc1)c1ccccc1	none
CN(C)C(=O)CSc1nnc2sc3ccccc3n12	AHR act 57
C=CCn1c(C)cc(C(=O)COc2ccc(C)nc2[N+](=O)[O-])c1C	HSF1 inh -53.7
CN(C)c1ccc(C(C(=O)NC2CCCC2)N(Cc2cccnc2)C(=O)c2snc(C(N)=O)c2N)cc1 (configuration not stated)	none
CCOc1ccccc1C(=O)Nc1cccc2cccnc12	AHR act 74
Nc1c(N2CCCCC2)c(=O)[nH]c(=O)n1-c1ccccc1	none
COc1ccccc1/C=N/N(C(C)=O)c1nc(-c2ccc(F)cc2)cs1	AHR act 56
Cc1ccc2nc(N3C(=O)C(O)=C(C(=O)c4ccco4)C3c3cccs3)sc2c1 (configuration not stated)	HSF-1 act 66
Cc1cc(NCCN2CCOCC2)n2nc(C)c(-c3ccc(Cl)cc3)c2n1	HSF-1 act 65
O=C(Nc1ccc(C(=O)O)cc1)/C(=C/c1cccc(Br)c1)NC(=O)c1ccco1	none
CCOC(=O)Nc1sc2nc(C)cc(C)c2c1-n1cccc1	AHR act 70 (no result: HSF-1 act, HSF1 inh)
CC(=O)Nc1ccc(NC(=O)c2sc(-c3ccccc3)nc2C)cc1	none
CCOC(=O)CSc1cc(CS(C)(=O)=O)nc(-c2ccccn2)n1	HSF1 inh -61.2
CC1=NN(c2ccc(C)cc2C)C(=O)C1C(c1ccccc1)C1C(=O)N(c2ccc(C)cc2C)N=C1C (configuration not stated)	HSF-1 act 64
COc1ccc(CN2Cc3cccc4c3[C@@H](CC2=O)[C@H](O)[C@H](O)C4)cc1	none (no result: HSF-1 act, HSF1 inh)
COc1ccccc1/C=C/c1ccc2cccc(O)c2n1	AHR act 75
CCOC(=O)C1=C(N)OC2=C(C(=O)CC(C)(C)C2)C1c1ccccc1OCC#N (configuration not stated)	HSF1 inh -57
COc1ccc(C)cc1NC(=O)c1cnc2n(c1=O)CCS2	none
COc1ccc(-c2nnc(-c3ccc(F)cc3)o2)cc1	none
Cc1ccccc1-c1nc(CN2CCC(C(=O)NC3CCCCC3)CC2)c(C)o1	none
CCOc1ccc(-c2nnc3ccc(SC(C)C)nn23)cc1	AHR act 51
CC(=O)Nc1ccc(NC(=O)COC(=O)[C@@H](NC(=O)c2ccc(F)cc2)C(C)C)cc1	HSF-1 act 62
CCCCNC(=O)C(c1ccc(OCC(=O)OC)c(C(=O)OC)c1)N(CCc1c[nH]c2ccccc12)C(=O)CCCCCN1C(=O)NC(c2ccc(-c3ccccc3)cc2)C(C(=O)OCc2ccccc2)=C1C (configuration not stated)	HSF1 inh -80 (no result: FXN GAA850 act, AHR act)
CCOc1cc(S(=O)(=O)Nc2ccc(Cl)cn2)ccc1Cl	none
CCOC(=O)c1cc(C#N)c(Oc2cccc(C(F)(F)F)c2)nc1-c1ccccc1	none
CCn1c(C)cc2c(c1=O)C(c1ccccc1)C(C(=O)OC)=C(N)O2 (configuration not stated)	none
CCCCNC1C(CC)C(CCC)C(C#N)(C#N)C1(C#N)C#N (configuration not stated)	HSF-1 act 118.3
O=C(NCc1cccnc1)c1ccc(-c2cc(Cl)ccc2Cl)o1	AHR act 76.0
Fc1ccccc1CSc1nnc(-c2cnccn2)n1Cc1ccco1	HSF-1 act 67.3
CC(C)(C)c1ccc(C(=O)O/N=C(\N)c2ccccc2)cc1	HSF1 inh -93
O=S(=O)(c1cnccc1N1CCN(CCO)CC1)N1CCCC1	none (no result: HSF-1 act, AHR act, HSF1 inh)
COc1ccccc1-c1nc(SCC(=O)NCc2ccco2)c2c(=O)n(C)c(=O)n(C)c2n1	none
COc1ccc(-c2cnnc(N/N=C/c3ccc(O)c(O)c3)n2)cc1	none
O=C(CNC(=O)c1ccccc1F)NC1CCN(Cc2ccccc2)CC1	none
COc1ccc(C/C(N)=N/OC(=O)c2cccs2)cc1	none
COc1cc(S(=O)(=O)Nc2ncccc2C)c(OC)cc1Cl	none
CCCOC(=O)C(C)n1c(-c2ccccc2)nc2ccccc2c1=O (configuration not stated)	none
CN(Cc1ccccc1)c1nc2c(c(=O)[nH]c(=O)n2C)n1Cc1ccccc1Cl	HSF-1 act 78
COc1ccc(N2CCN(C(=O)Cc3csc(NC(=O)Nc4ccccc4OC)n3)CC2)cc1	none
CCOC(=S)SCc1cn2ccc(C)cc2n1	none
O=C(NCc1cccnc1)c1ccc(-c2ccc(Cl)cc2)o1	none
O=C(Nc1ncc2c(n1)-c1ccccc1OC2)c1ccc(F)cc1	AHR act 55
O=C(Nc1ccc(Br)cc1)c1csc(-c2ccncc2)n1	AHR act 52.7
CC1CC(CC(=O)NNc2nc(-c3ccccc3)cs2)C(=O)O1 (configuration not stated)	none
NNc1nc(-c2ccccc2)nc2sc3c(c12)CCCC3	AHR act 75
COc1ccc(OCC(=O)O/N=C(\N)c2ccc(OC)c(OC)c2)cc1	none
Cc1cc(NC(=O)Cn2ccc([N+](=O)[O-])n2)no1	HSF1 inh -52.3
O=C1CCC(C(=O)OCC(=O)N2N=C3/C(=C/c4ccccc4)CCCC3C2c2ccccc2)N1 (configuration not stated)	AHR act 73
Nc1nc2c(-c3ccc(Br)cc3)nnn2c2ccccc12	HSF-1 act 55.5, AHR act 54.5
COc1cccc(C(=O)/C=C2\Sc3ccccc3N2C)c1	AHR act 58
COc1ccc(OC)c(Nc2cc(C)c3ccccc3n2)c1	AHR act 49
Clc1ccccc1CN1CCc2sccc2C1	none
COc1ccccc1S(=O)(=O)Cc1ccc(C(=O)NCCN2CCCCCC2)o1	AHR act 47
Cc1c(C)n(O)c2ccc3nonc3c12	none
